# PubChem BioAssay AID1345083 (National Center for Advancing Translational Sciences (NCATS), 2018)
# Screen size: about 94,000 compounds; about 6,200 (6.6%) were called active. Roughly 31% stayed inconclusive and do not appear here. Many of the other results were omitted from the sample, so actives are more common in it than they were. A number with no mark means an inactive call. Calls follow the shape of the dose curve; as a rule, active = well fitted inhibition curve with a large enough effect; inconclusive = small, poorly fitted or top-dose-only effect; inactive = flat fitted curve, though single readings scatter.
# Experiment: Cytotoxic Profiling in HEK 293 Cell Line of Diverse Libraries Using Quantitative High-Throughput Screening; also: nearly all actives have a fitted effect of over 60% in size
# Conditions: HEK 293 viability, ATP luminescence (CellTiter-Glo), 48-72 h; series mostly up to 115 µM; activity change, negative = cytotoxicity: at the top concentration
# Summary of the method: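 Cytotoxicity was scored by loss of ATP-coupled luminescence (CellTiter-Glo) in HEK 293 cells. Compound treatment ran 48 or 72 hr at 37 degree Celsius, 5% CO2, 95% humidity.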
# % is scaled to controls: 0 for no effect and ±100 for the full control effect; potency is read from the fitted curve at half-maximal effect.
Compound,"activity change, negative = cytotoxicity",outcome,Potency
N#Cc1ccc(C(=O)N2C[C@@H]3C[C@H](C2)c2ccc(-c4ccc(OC(F)(F)F)cc4)c(=O)n2C3)cc1,-16.7%,,
O=C(NC1CCN(C(=O)N2CC3CC(C2)[C@H]2CCCC(=O)N2C3)CC1)c1ccsc1 (some centres not stated),6.66%,,
Cc1ccc(C)c(CNC(=O)c2ccc3c(c2)N(S(=O)(=O)c2ccccc2)CC3)c1,-28.2%,,
Cc1occc1C(=O)N[C@@H]1CN(Cc2cccnc2)C[C@H]1CN(C)C,-0.747%,,
CCn1c(C2CCCNC2)nn(Cc2ccc(C(=O)NC)o2)c1=O (configuration not stated),0.0264%,,
C=CCN1CCN(C(=O)C2CCCN(C(=O)c3ccccc3)CCC(=O)NCC2)CC1 (configuration not stated),4.32%,,
O=C(NCCCn1cccn1)C1CCCCc2nnc(-c3ccccc3)n21 (configuration not stated),-10.7%,,
Cc1nn2c(c1-c1ccnn1C(C)C)N(CC1CCOCC1)CCC2,,,44.7 µM (active)
Cn1ncc2c(C(=O)NCc3ccc(C(F)(F)F)cc3)cc(C3C=C(C(F)(F)F)C=CC3)nc21 (configuration not stated),,inactive,
Cc1cccc(NC(=O)Cn2nc3n(c2=O)CCCC3)c1,-3.69%,,
Cc1ncsc1C1N(C2CCN(C(=O)C3CC3)CC2)C(=O)C12CCCC2 (configuration not stated),,inactive,
COCCn1c(=O)n([C@H]2CCCN(C(=O)c3cc(C)n(C)n3)C2)c2ncccc21,0.0693%,,
O=C(c1ccc(Cn2cccn2)o1)N1CCn2nc(C(O)CO)cc2C1 (configuration not stated),,inactive,
Cc1ccc(C(=O)N2CCC(c3n[nH]c(=O)n3-c3ccccc3)CC2)cc1F,2.52%,,
COc1ccccc1C(=O)NCC1COc2ncncc2C(=O)N1Cc1ccccc1 (configuration not stated),-0.379% [at 172 µM],,
CC1(c2ccccc2)N(Cc2ccccc2F)C(=O)OC12CCN(Cc1c[nH]c3ccccc13)CC2 (configuration not stated),,,20 µM (active)
CCCNC(=O)C(NC(=O)c1cccc(C)c1)C1CCN(C(=O)CCc2ccccc2)CC1 (configuration not stated),-7.6%,,
Cc1ccc(NC(=O)c2nnn3c2COC(c2ccc(F)cc2)C3)c(Br)c1 (configuration not stated),,inactive,
CN(C)S(=O)(=O)N1C[C@@H]2CC[C@H](C1)N(Cc1ccccc1C#N)C2,-13.7%,,
COc1cc(=O)n2c(c1C(=O)Nc1cc(C)ccc1C)CCCC2,5.72%,,
O=C(NCc1cccc(Cl)c1)c1ccc2nnc(Cc3ccc(Cl)cc3)n2c1,,,44.7 µM (active)

Compound,"activity change, negative = cytotoxicity",outcome,Potency
O=C(NCc1ccccc1Cl)c1cn2cc(-c3ccc(C(F)(F)F)cc3)sc2n1,-12.3%,,
O=C(Nc1ccccc1)O[C@@H]1CO[C@H]2[C@@H]1OC[C@@H]2NS(=O)(=O)c1cccc2cccnc12,-18.1%,,
COc1ccc(-c2cc(N3CCCC(NC(=O)c4cc(F)ccc4Cl)C3)n[nH]2)cc1 (configuration not stated),,,28.2 µM (active)
Cc1ccc(NC(=O)c2cc(C(C)(C)C)nc3c2cnn3C)cc1,,,79.4 µM (active)
Cc1cc(C(=O)N2C[C@@H](COCC(N)=O)[C@H](c3ccncc3)C2)c(C)o1,-13.7%,,
O=C(Cn1nc(-c2ccco2)ccc1=O)NC1CCCc2c1[nH]c1c(Cl)cccc21 (configuration not stated),1.59%,,
Cc1ccccc1C(=O)NCc1c[nH]c2ncccc12,-4.04% [at 172 µM],,
COc1ccc(CCNC(=O)C2CC(=O)N(c3n[nH]c4cccc(F)c34)C2)cc1 (configuration not stated),8.78%,,
COC(=O)NC1CCCN(c2ccc3nnc(C)n3n2)C1 (configuration not stated),,inactive [at 172 µM],
CC(=O)N1CC2(CCN(CCCn3ccnc3C)CC2)CC1C(=O)O (configuration not stated),,inactive,
Cc1ccccc1N1Cc2c(NCC(C)(C)C)ncnc2N(C)CC1=O,,inactive,
CC1CCN([C@@H]2[C@H](O)[C@H](CO)O[C@@H]2CNC(=O)Nc2ccccc2)CC1,-8.97% [at 172 µM],,
Cc1cccc(C(=O)N2C[C@@H](F)C[C@H]2C(=O)N2CCCCC2)c1,1.93%,,
CNC(=O)c1cc[nH]c1C1CCCN(C(=O)c2noc(C)c2Cn2cccn2)C1 (configuration not stated),-12.4%,,
COc1ccccc1N1CCN(C(=O)Cn2c(N3CCc4ccccc4C3)nc(C)cc2=O)CC1,,,35.5 µM (active)
O=C(O)c1ccc2c(c1)CC(=O)N2Cc1cccc(F)c1,4.64%,,
COC(=O)[C@H](Cc1ccc(OC)cc1)NC(=O)[C@H]1CN(S(=O)(=O)c2ccccc2)CCN1C(C)=O,-2.68%,,
COc1ccc(CN2C[C@H](O)C[C@H]2c2nc(-c3ccc4c(c3)OCO4)no2)c(OC)c1OC,-15.4%,,
CN1CCCN(C(=O)c2cc(F)ccc2F)c2ccccc21,-29.6%,,
COCC(=O)Nc1ccc2c(c1)CN(Cc1ccccc1F)C(=O)C(C)O2 (configuration not stated),-28.2%,,
CCOC(=O)[C@@H]1[C@@H](OC)C(=O)N(Cc2ccccc2)C12CCN(C(=O)c1ccc(F)cc1)CC2,-20.8%,,

Compound,"activity change, negative = cytotoxicity",outcome,Potency
O=C1NC2(CCN(C(=O)c3ccccn3)C2)Oc2ccccc21 (configuration not stated),-8.41% [at 172 µM],,
Cc1ccc(-c2cc(N3CCC(CNC(=O)c4ccc(N(C)C)cc4)CC3)n[nH]2)cc1,-2%,,
CCOc1ncccc1CNC(=O)c1cc(S(N)(=O)=O)ccc1F,,,79.4 µM (active)
CC(C)CCN1CCc2c(n(Cc3cccnc3)n(-c3ccccc3)c2=O)C1,4.31% [at 172 µM],,
COc1cccc(-c2cc(C(=O)Nc3cccc(Cl)c3)c3cnn(C)c3n2)c1,,,39.8 µM (active)
CCc1nc2c(=O)n(CC(=O)NCc3cc(C)ccc3C)nc(C)c2s1,-19.2%,,
Cc1noc(C)c1[S+](=O)([O-])N1CCC(C(=O)N2CCC(c3nc4ncccc4[nH]3)CC2)CC1,1.37%,,
O=C1NC2(Cc3ccccc31)CN(Cc1cscn1)C2,,inactive,
Cc1ccccc1S(=O)(=O)N1CCCC(CCC(=O)NCC2CCCCC2)C1 (configuration not stated),,,39.8 µM (active)
O=C(NCc1ccccc1)c1ccc2nc(-c3ccnc(Cl)c3)oc2c1,-0.349% [at 172 µM],,
CN1CCN(C(=O)c2ccc3nnc(C(C)(C)C)n3c2)CC1,0.0478% [at 172 µM],,
COc1ccc(CCC(=O)N2C[C@@H](Oc3ccccc3)C[C@H]2C(=O)N2CCOCC2)cc1,-0.714%,,
O=C(NC1CCCc2c1[nH]c1c(Cl)cccc21)c1ccco1 (configuration not stated),,,44.7 µM (active)
O=C1Cc2c(-c3ccc(CO)cc3)n[nH]c2CN1CC1CCOCC1,-27.8% [at 172 µM],,
CCCN1C(=O)NC(Cc2nc(-c3cccnn3)no2)C1=O (configuration not stated),-0.719%,,
CC(C)S(=O)(=O)N1CCC(c2nnc3n2CCNC3)CC1,-23.8%,,
Cn1nccc1CN1CCc2nc(C3CC3)nc(-c3ccc(O)cc3)c2C1,-11.9%,,
Cc1c(-c2ccc(F)cc2)[nH]c2ccc(CNC(=O)c3ccc(CO)o3)cc12,,,31.6 µM (active)
COCC1CCCCN1c1ccc(C(=O)NCCCc2ccccn2)cn1 (configuration not stated),-13.6%,,
CC1=NS(=O)(=O)N(Cc2ccc(Cl)cc2)C=C1C(=O)O,-2.93%,,
